# Measurements taken from the supplement of paper PMC6555819.
# System: VDR:RXRa (NR concentration 270 nM, RXRa partner concentration 90 nM)
# Assay: PBM binding z-score (relative to random genomic background probes); higher = stronger binding; sequences stand for … in GC…GCGATTGACAGCGTAGAATGAAGG
# Experimental: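 Protein-binding microarray (Agilent 4x180K custom design, double-stranded 60-nt probes: 5' GC cap, 34-nt variable region, 24-nt constant primer region; full probe sequence given). Purified or IVT nuclear receptor:RXRα heterodimers (3:1 NR:RXRα, mostly 270:90 nM) or homodimers were incubated for 1 h in PBS with 2% milk and no ligand, then detected with Alexa488 antibodies. Fluorescence from o1-orientation probes (~5 replicates averaged) was converted to z-scores against 500 random hg19 background probes. Variable regions are seed direct-repeat (DR0–DR5) sites, all their single-nucleotide variants and half-site ablations.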
row,Sequence,PBM binding z-score
1,CCTAATGGGCCAAGGTCATTGATCAGTCAAAGCA,3.37
2,CAAACTAGGTCACAGATGTCAAAGTCCGTGCGTA,4.5
3,TTACCAATGTGAAAGGTCGTTGATGCACGCCTTG,2.08
4,CCTCGGAGGACAACAGGAGGTCAGACCTGCCAGA,1.95
5,ATCTCTAGGTAAATTTCAGTGAAAGATCGATAGA,0.297
6,CGAACTTGGTCATCCAGGACAGTGAATACATTGA,1.59
7,ATACCAAGGTGATCGTGAGGTCGTCGATACTAAC,2.72
8,GGAACGTGGGCATTCGAGTTGATAGCATGGCGAT,-0.17
9,GCAGACAGGTGAAACGCCGGTAACTCAGGGTGGC,-0.708
10,TCATATAGGTAATACTGGTGAAAGTCGGCATCTA,0.963
11,CAGCCTAGGTCAGGGCCTGTATAGGAGGAACGTT,-0.0829
12,ATCGAAAGGACGTGAGGTGAGTATACAGAAAGGC,-0.301
13,AGAACGAGGTTAAGATCAGGGAAACAGAATACAT,1.36
14,ATATGTAGGTTAGCGGGTCATTCAGTTTGCGCAT,4.74
15,GCTATTAGTTGAAAGGGCAACCGGATGATTCTCG,0.47
16,ACTAGCAGGCCAATGGTCACTCAAGATTAGTCCG,-0.614
17,CAAACTAGGTCACGTAAGGTCAAAGTCGAATGAC,7.01
18,CGCACTAGGTCAAGGACAGTGAATCTCCGCACGC,1.28
19,GCAGACAGGTGAAACGCAGGTAACTCAGGGTGGC,-0.544
20,AGTCCAAGTTCATCTAGGTAACGTAAGATATGCT,4.48

row,Sequence,PBM binding z-score
1,GCAGACAGGTGAAAAGCAGGTAACTCAGGGTGGC,-0.329
2,TCATATAGGTAACCAGGTGAAAGTCCGTAAGTTA,1.06
3,ACTAACAGGCCAAGTTTGGGTCACTCAAACAAAG,0.973
4,AGAACGAGGGCACGCGGAGTTGATAGCAGAGTAG,1.95
5,CATGCTAGGTCAATGGTCAGCTAAAGCAGCTCGC,1.06
6,CGCGAAAGGTCGGTTGAGGTGAGTATACGGATAA,2.25
7,GCTTACGGGTCAAATGTTATAGCATGAATAGAAT,3.64
8,AGAATGAGGTTACCAAAGAACAGGGAAACGCTTG,1.17
9,GGAACGTGGGCAAGTTGATAGCAGAGTTTGATGG,-0.629
10,CCGACTGGGCCAAGGTTACCATAACGCACAGCCA,-0.185
11,CAAACTAGGTCAAGACGTCAAAGTCCGCTTCCCG,1.62
12,GCGACTGGGGCATCAGCAGGTTACCGTAACTTAA,-0.147
13,CCAGACAGGTGAAAGGTAACACAGTCTGGTACGC,0.959
14,TCATATAGGGAAACAGGTGAAAGTCCGTAAGTTA,0.918
15,TAGCCTAGGTCAGGCGGGCCAGTATAGTGTCGGC,0.804
16,GCGACTGGGGCAAAGCAGGTTACCAAAAGGTTGG,0.136
17,GCTGCTAGGTCAACTGATGCTCAGCTAAAGCTCG,1.38
18,GCAGACAGGTGAAACGCAGGTAACTCGGGGTGGC,-0.198
19,CAAACTAGATCACGAAAGGTCAAAGTCGAATGAC,4.79
20,TAAACAGGGTCAAAGGCCAGAGTACGAATGTCGA,4.92
